Assay in all cases: DAPPL (digital affinity profiling via proximity ligation, sequencing); 10 mM Tris-HCl pH 7.5, 50 mM NaCl, 1 mM DTT, 4% glycerol, room temperature, 30 min; GST-TFs on glutathione beads, 16-mer random dsDNA library, 0.1% formaldehyde crosslink after washing; high values mean tight binding
In one test the target is T1, FLI1 (Homo sapiens, UniProt Q01543 1-452).
T1 sequence: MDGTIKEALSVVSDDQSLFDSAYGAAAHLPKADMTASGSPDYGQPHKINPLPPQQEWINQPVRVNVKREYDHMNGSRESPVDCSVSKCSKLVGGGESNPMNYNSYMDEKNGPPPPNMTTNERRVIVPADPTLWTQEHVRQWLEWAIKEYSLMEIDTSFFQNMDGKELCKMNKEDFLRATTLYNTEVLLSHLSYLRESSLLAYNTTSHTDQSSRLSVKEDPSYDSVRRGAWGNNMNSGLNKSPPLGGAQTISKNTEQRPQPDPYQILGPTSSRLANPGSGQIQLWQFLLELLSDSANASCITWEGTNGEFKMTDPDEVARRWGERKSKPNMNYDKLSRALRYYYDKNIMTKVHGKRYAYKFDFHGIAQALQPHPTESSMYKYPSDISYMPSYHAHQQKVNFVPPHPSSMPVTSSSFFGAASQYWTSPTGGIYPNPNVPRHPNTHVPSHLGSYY
The conditions noted are these: protein: recombinant; tags: N-terminal GST; dsDNA, one strand shown. In outline: (§1)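 In yeast, human transcription factors were expressed with a GST fusion, then pulled down on glutathione beads and given DNA barcodes. Pooled with a tag-only sample, they were exposed to 200 nmole of a 16-mer random double-stranded DNA library (Tris/NaCl/DTT/glycerol buffer, room temperature, 30 min), washed, crosslinked with 0.1% formaldehyde, proximity-ligated using BsaI/T4 ligase for 1 h at 37 °C, PCR-amplified and read on an Illumina NextSeq500. Each hexamer's frequency of reads for a factor, divided by the matching frequency for the tag-only sample, gives the binding signal.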

In the next test the target is T2, ELK1 (Homo sapiens, UniProt P19419 1-428).
T2 sequence: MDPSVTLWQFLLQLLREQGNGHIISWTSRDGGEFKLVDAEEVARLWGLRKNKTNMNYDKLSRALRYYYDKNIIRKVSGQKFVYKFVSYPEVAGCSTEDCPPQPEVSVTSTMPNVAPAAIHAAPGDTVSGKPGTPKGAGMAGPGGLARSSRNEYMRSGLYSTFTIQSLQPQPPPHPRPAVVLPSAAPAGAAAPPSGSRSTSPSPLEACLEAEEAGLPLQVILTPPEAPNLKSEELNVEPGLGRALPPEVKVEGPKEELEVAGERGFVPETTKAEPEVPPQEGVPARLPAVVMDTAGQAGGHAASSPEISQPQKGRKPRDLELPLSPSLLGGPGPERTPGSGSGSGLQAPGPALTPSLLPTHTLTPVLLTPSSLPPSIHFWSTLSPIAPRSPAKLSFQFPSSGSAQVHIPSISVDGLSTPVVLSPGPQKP
Particulars: protein: recombinant; tags: N-terminal GST; dsDNA, one strand shown. The procedure, abridged:
as §1

The target of a further test is T3, GABPA (Homo sapiens, UniProt Q06546 1-454).
T3 sequence: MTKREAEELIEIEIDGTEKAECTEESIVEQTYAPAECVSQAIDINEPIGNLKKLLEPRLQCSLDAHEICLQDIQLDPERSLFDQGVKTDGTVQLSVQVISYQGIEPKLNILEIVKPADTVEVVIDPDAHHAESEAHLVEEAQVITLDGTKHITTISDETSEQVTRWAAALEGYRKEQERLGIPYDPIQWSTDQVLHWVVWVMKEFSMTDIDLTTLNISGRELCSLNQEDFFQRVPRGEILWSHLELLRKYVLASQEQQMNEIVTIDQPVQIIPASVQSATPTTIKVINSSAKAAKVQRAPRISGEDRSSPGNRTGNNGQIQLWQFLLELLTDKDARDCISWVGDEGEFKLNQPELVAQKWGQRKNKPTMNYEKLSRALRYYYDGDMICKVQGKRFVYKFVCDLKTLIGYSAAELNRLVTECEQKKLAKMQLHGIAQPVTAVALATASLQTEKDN
Particulars: protein: recombinant; tags: N-terminal GST; dsDNA, one strand shown. In outline: as §1

Another test addresses T4, ERG (Homo sapiens, UniProt P11308 1-479).
T4 sequence: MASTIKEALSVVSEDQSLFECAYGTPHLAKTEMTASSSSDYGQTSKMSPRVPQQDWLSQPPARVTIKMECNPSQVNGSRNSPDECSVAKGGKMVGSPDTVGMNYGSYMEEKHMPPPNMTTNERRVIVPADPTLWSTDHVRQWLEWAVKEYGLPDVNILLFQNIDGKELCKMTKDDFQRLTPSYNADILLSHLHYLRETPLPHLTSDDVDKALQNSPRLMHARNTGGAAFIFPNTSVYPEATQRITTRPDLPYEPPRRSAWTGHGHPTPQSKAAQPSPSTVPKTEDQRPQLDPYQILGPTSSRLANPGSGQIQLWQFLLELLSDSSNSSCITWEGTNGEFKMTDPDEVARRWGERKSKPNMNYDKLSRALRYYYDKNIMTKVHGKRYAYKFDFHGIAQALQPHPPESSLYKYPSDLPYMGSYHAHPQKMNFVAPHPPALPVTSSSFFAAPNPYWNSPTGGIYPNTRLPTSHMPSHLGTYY
The conditions noted are these: protein: recombinant; tags: N-terminal GST; dsDNA, one strand shown. In outline:
as §1

The next test concerns the target ELF1 (Homo sapiens, UniProt P32519 1-619). The conditions noted are these: protein: recombinant; tags: N-terminal GST; dsDNA, one strand shown. The procedure, abridged: as §1
The next test has as its target T5, EHF (Homo sapiens, UniProt Q9NZC4 1-300).
T5 sequence: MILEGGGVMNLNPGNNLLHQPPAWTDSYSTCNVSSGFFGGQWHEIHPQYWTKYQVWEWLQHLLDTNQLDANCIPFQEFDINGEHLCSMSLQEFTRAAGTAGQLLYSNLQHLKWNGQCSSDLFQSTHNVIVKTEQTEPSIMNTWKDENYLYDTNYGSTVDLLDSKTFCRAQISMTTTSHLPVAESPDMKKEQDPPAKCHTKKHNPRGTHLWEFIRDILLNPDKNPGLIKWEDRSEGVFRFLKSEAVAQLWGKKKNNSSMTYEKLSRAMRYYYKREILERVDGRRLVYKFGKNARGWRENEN
Particulars: protein: recombinant; tags: N-terminal GST; dsDNA, one strand shown. In outline:
as §1

The target in another test is SPI1 (Homo sapiens, UniProt P17947 1-270). Particulars: protein: recombinant; tags: N-terminal GST; dsDNA, one strand shown. In outline:
as §1

The target in a further test is SPIB (Homo sapiens, UniProt Q01892 1-262). The conditions noted are these: protein: recombinant; tags: N-terminal GST; dsDNA, one strand shown. The procedure, abridged: as §1
Sequence of SPIB (Q01892 whole entry): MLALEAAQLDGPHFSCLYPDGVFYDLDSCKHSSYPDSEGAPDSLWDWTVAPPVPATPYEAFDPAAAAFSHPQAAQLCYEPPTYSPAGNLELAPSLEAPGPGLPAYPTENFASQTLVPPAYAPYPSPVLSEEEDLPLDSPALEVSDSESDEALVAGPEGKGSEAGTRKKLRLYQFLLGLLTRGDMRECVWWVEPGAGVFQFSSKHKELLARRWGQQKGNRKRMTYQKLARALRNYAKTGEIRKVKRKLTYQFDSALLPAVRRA
For the next test, the target named is T6, ELK3 (Homo sapiens, UniProt P41970 1-407).
T6 sequence: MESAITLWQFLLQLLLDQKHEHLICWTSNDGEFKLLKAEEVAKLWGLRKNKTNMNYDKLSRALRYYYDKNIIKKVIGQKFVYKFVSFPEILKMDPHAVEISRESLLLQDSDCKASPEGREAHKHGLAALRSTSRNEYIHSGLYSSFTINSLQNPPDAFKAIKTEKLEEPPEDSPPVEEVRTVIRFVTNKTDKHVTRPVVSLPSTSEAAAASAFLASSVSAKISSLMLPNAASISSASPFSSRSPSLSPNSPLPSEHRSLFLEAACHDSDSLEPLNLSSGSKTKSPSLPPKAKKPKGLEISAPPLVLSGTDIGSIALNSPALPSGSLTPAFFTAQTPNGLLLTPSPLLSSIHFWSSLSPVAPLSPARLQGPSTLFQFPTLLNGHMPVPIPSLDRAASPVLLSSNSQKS
The conditions noted are these: protein: recombinant; tags: N-terminal GST; dsDNA, one strand shown. In outline: as §1

In the next test the target is ETV5 (Homo sapiens, UniProt P41161 1-510). Particulars: protein: recombinant; tags: N-terminal GST; dsDNA, one strand shown. In outline:
as §1

A further test addresses HSF1 (Homo sapiens, UniProt Q00613 1-529). Particulars: protein: recombinant; tags: N-terminal GST; chain copies: 3; dsDNA, one strand shown. In outline: as §1
The target in another test is T7, SPIC (Homo sapiens, UniProt Q8N5J4 1-248).
T7 sequence: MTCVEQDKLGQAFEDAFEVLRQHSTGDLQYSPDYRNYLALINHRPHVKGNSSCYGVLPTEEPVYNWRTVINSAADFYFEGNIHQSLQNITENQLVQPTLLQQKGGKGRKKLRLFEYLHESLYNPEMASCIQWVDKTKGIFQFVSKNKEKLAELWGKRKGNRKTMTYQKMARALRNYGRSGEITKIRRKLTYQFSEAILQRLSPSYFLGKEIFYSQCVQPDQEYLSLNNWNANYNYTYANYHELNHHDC
The conditions noted are these: protein: recombinant; tags: N-terminal GST; dsDNA, one strand shown. In outline:
as §1

The target in another test is ELF4 (Homo sapiens, UniProt Q99607 1-663). Particulars: protein: recombinant; tags: N-terminal GST; dsDNA, one strand shown. In outline: as §1
Sequence of ELF4 (Q99607 whole entry): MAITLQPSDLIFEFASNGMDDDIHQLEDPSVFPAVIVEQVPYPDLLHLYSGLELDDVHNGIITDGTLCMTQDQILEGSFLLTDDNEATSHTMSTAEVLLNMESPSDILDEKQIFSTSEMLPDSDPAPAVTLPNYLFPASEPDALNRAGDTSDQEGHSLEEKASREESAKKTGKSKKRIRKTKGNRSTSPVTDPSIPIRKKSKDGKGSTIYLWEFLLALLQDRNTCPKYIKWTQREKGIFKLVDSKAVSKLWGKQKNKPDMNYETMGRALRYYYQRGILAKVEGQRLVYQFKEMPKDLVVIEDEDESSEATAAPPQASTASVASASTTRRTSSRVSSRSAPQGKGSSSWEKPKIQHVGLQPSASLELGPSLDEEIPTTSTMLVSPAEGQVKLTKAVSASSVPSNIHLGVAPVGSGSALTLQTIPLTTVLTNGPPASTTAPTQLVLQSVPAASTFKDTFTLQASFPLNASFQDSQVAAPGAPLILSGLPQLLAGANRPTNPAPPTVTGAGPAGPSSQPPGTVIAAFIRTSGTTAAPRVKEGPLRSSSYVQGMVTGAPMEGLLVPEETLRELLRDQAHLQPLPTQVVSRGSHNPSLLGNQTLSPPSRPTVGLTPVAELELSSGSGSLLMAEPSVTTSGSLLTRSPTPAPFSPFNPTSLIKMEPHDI
Another test deals with T8, ELK4 (Homo sapiens, UniProt P28324-2 1-405).
T8 sequence: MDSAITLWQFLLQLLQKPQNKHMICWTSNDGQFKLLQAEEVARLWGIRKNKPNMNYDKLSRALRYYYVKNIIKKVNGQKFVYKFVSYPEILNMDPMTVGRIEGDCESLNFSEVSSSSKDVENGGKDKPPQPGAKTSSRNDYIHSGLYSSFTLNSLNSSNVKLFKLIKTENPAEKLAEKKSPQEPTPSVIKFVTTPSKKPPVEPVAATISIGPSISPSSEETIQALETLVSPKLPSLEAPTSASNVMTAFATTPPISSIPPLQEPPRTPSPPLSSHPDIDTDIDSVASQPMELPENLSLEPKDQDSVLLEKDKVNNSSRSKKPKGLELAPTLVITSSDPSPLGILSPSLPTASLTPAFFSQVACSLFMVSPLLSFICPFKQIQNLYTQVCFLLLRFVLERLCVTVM
Particulars: protein: recombinant; tags: N-terminal GST; dsDNA, one strand shown. The procedure, abridged:
as §1

A further test concerns the target T9, ETV2 (Homo sapiens, UniProt O00321 1-342).
T9 sequence: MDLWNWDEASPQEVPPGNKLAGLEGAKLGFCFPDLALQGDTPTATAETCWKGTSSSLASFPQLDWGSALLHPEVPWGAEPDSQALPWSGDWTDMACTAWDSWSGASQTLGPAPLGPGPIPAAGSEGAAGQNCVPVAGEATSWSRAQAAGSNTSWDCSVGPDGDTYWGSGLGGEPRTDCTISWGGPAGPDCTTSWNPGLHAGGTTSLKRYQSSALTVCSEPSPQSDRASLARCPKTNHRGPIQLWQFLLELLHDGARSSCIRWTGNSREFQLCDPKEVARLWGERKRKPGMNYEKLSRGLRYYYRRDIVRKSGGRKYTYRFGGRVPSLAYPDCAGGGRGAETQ
Particulars: protein: recombinant; tags: N-terminal GST; dsDNA, one strand shown. The procedure, abridged: as §1

A further test concerns the target T10, ELF3 (Homo sapiens, UniProt P78545 1-371).
T10 sequence: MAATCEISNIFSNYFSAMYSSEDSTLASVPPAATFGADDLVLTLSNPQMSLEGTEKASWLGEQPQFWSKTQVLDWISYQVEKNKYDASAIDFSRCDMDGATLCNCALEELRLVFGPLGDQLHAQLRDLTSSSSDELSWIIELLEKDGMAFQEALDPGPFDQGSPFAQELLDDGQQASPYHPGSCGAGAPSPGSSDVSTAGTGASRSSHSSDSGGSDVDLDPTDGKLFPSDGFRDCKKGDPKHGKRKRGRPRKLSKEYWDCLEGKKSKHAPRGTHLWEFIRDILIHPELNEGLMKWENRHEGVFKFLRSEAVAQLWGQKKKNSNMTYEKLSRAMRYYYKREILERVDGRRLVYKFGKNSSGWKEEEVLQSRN
Particulars: protein: recombinant; tags: N-terminal GST; dsDNA, one strand shown. In outline: as §1

Another test concerns the target CRX (Homo sapiens, UniProt O43186 1-299). The conditions noted are these: protein: recombinant; tags: N-terminal GST; dsDNA, one strand shown. In outline: as §1
Another test deals with ETV1 (Homo sapiens, UniProt P50549 1-477). Particulars: protein: recombinant; tags: N-terminal GST; dsDNA, one strand shown. The procedure, abridged: as §1
Sequence of ETV1 (P50549 whole entry): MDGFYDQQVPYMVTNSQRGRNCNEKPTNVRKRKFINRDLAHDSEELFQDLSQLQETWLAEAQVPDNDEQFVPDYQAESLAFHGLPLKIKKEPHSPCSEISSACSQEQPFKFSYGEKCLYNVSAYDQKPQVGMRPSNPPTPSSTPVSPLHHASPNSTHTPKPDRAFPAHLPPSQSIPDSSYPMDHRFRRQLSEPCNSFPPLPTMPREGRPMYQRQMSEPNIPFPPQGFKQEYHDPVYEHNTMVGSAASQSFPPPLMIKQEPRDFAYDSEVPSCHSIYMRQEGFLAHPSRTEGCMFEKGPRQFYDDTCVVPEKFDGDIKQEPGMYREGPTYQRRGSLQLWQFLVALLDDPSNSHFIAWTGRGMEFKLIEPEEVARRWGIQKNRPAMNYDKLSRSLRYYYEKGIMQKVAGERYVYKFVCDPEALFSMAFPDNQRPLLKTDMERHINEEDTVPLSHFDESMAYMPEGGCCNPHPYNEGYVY

Sequence of HSF1 (Q00613 whole entry): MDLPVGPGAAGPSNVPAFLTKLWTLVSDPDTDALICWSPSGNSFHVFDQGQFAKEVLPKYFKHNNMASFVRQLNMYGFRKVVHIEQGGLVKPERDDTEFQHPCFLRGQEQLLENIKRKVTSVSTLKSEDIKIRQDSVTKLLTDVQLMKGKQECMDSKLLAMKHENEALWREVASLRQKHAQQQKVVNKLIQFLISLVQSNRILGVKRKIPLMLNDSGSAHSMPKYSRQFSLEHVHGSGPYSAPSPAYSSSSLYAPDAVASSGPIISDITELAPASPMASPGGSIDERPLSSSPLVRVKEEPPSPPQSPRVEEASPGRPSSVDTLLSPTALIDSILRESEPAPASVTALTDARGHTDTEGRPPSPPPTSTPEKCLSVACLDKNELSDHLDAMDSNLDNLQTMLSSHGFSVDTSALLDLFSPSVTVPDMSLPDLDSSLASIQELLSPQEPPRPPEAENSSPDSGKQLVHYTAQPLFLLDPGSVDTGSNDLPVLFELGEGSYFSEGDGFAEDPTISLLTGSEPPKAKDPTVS
Sequence of ELF1 (P32519 whole entry): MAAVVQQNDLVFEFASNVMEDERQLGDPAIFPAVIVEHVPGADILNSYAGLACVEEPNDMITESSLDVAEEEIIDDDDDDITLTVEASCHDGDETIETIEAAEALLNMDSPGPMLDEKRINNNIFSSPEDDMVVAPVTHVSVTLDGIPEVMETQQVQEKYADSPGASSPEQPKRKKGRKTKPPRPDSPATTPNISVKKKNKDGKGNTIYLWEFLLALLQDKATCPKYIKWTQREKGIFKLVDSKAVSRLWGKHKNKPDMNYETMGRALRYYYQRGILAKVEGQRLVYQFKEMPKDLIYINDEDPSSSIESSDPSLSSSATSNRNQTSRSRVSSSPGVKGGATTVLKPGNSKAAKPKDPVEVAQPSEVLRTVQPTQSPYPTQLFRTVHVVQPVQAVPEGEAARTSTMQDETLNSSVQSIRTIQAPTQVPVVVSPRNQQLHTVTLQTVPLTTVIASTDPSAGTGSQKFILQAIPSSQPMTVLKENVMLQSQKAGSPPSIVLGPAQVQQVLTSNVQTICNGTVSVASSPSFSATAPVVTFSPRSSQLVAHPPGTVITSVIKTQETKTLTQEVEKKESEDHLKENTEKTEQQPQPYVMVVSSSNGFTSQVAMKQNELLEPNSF
Sequence of ETV5 (P41161 whole entry): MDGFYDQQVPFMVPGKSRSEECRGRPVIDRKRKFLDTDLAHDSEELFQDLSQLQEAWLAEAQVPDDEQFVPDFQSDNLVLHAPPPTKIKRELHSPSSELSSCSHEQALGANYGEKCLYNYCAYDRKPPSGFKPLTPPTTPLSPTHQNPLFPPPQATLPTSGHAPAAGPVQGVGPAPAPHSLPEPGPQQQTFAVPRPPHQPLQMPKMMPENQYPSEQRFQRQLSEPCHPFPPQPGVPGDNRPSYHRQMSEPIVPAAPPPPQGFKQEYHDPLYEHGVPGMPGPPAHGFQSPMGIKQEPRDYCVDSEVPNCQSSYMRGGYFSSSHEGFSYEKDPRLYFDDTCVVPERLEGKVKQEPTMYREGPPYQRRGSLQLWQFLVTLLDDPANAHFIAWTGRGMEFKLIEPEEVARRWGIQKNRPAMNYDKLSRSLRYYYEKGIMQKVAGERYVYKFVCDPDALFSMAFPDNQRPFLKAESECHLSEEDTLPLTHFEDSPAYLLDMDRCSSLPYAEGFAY
Sequence of CRX (O43186 whole entry): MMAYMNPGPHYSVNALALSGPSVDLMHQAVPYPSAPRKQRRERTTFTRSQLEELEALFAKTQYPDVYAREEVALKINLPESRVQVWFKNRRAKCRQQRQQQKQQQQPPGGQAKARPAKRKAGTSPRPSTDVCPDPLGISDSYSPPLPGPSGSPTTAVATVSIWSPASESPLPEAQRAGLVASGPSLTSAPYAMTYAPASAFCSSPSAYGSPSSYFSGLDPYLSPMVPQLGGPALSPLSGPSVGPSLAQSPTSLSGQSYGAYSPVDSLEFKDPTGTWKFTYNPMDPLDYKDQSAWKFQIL

For TAGAAG, the binding signal with FLI1 is 1.05 fold enrichment (6-mer frequency, TF over GST control); with ELK1, 1.19 fold enrichment (6-mer frequency, TF over GST control); with GABPA, 1.15 fold enrichment (6-mer frequency, TF over GST control); with ERG it was 1.19 fold enrichment (6-mer frequency, TF over GST control); in the test with ELF1 it was 1.23 fold enrichment (6-mer frequency, TF over GST control); with EHF, 1.15 fold enrichment (6-mer frequency, TF over GST control). In addition, the binding signal with SPI1 was 1.24 fold enrichment (6-mer frequency, TF over GST control); in the test with SPIB, 1.24 fold enrichment (6-mer frequency, TF over GST control); with ELK3 it was 1.13 fold enrichment (6-mer frequency, TF over GST control); in the test with ETV5, 1.08 fold enrichment (6-mer frequency, TF over GST control); with HSF1 it was 2.77 fold enrichment (6-mer frequency, TF over GST control); in the test with SPIC, 1.31 fold enrichment (6-mer frequency, TF over GST control). Also, the binding signal with ELF4 is 1.19 fold enrichment (6-mer frequency, TF over GST control); with ELK4, 1.16 fold enrichment (6-mer frequency, TF over GST control); with ETV2 it was 1.18 fold enrichment (6-mer frequency, TF over GST control); in the test with ELF3, 1.18 fold enrichment (6-mer frequency, TF over GST control); with CRX it was 1.72 fold enrichment (6-mer frequency, TF over GST control); with ETV1, 1.06 fold enrichment (6-mer frequency, TF over GST control).
